# Compound activity as filed in PubChem BioAssay.
# Only some compounds are listed: those with a hit (about 10% of all), similar ones and a draw of the others.
# NIH3T3 tox = kills NIH 3T3 cells; NIH 3T3 viability, CellTiter-Glo ATP luminescence, 48-72 h; 4.3% of 94,000 active; Potency, µM (doses to about 96.7 µM), for inactives: top-dose activity change, negative = cytotoxicity, usual class: inhibitors; note: % is set by controls: 0 for no effect and ±100 for the full control effect; nearly all actives have a fitted effect of over 55% in size
#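 Cytotoxicity was measured by CellTiter-Glo ATP luminescence after 48 or 72 h compound exposure at 37 °C. Mouse NIH 3T3 fibroblasts were seeded at 400 cells/well and dosed by 23 nL pin transfer.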
# GPT2 inhibitor = GPT2 alanine aminotransferase inhibition. Recombinant GPT2, coupled pyruvate oxidase/HRP Amplex Red fluorescence. Potency, µM (series often up to 57.7 µM), for inactives: at the highest dose activity change, negative = inhibition, actives largely listed as inhibitors. 0.25% of 100,000 active. AID 1671188; note: % is set by controls: 0 for no effect and ±100 for the full control effect; nearly all actives have a fitted effect of over 60% in size
#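 Fluorescence of coupled pyruvate oxidase/HRP/Amplex Red system (50uM Amplex, 30 min, dark) reports pyruvate formed by GPT2. Enzyme reaction: 10ng/uL GPT2, 2mM L-alanine, 250uM a-KG, 30 min room temperature, pH 7.5; 50uM AOA control.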
# NPR1 antag = human Npr1 receptor antagonism; P16066; HEK293 hNpr1 GloSensor cGMP, ANP-stimulated luminescence; Potency, µM (highest dose often 46.3 µM), inactives show at the highest dose activity change, negative = inhibition, most hits filed as inhibitors; 1.6% of 76,000 active; AID 1347048; calls by dose curve; note: % is set by controls: 0 for no effect and ±100 for the full control effect; nearly all actives have a fitted effect of over 60% in size
#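 HEK293 cells stably expressing human Npr1 and cGMP GloSensor pGS-40F, loaded 2 h with 2% GloSensor reagent, given compound 30 min at room temperature. Luminescence read before and 20 min after 0.1 nM hNppA.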
# FLuc inh-1 = blocks purified firefly luciferase enzyme activity. 2.5% of 76,000 active. P08659. Potency, µM (series often up to 115 µM), actives largely listed as inhibitors. purified P. pyralis luciferase, luminescence, biochemical; note: % is set by controls: 0 for no effect and ±100 for the full control effect; nearly all actives have a fitted effect of over 65% in size
# Target sequence (P08659 whole entry, looked up): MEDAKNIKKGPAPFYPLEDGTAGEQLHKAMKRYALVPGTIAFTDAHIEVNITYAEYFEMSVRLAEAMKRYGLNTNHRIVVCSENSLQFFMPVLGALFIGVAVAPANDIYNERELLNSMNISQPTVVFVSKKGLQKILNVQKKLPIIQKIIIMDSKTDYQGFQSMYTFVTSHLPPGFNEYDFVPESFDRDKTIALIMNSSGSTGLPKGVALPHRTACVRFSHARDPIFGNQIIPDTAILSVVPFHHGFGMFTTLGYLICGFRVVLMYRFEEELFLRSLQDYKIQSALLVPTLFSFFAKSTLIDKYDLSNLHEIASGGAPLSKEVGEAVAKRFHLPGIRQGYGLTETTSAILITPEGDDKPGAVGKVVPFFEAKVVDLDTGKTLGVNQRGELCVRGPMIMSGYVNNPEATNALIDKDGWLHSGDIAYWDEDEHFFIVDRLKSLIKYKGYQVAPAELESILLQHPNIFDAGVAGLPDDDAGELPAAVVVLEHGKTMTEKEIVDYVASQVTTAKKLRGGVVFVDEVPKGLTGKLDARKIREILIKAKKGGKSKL
#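 Luminescence read by CCD imaging after purified firefly luciferase (10nM final) was added to substrate buffer holding 10uM D-luciferin and 10uM ATP, pH 7.5, pre-dosed with compound.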
# HEK cytotox = HEK 293 cell cytotoxicity; HEK 293 viability, ATP luminescence (CellTiter-Glo), 48-72 h; Potency, µM (top dose mostly 115 µM), for the others: top-dose activity change, negative = cytotoxicity, most hits filed as inhibitors; 6.6% of 94,000 active; AID 1345083; note: % is set by controls: 0 for no effect and ±100 for the full control effect; nearly all actives have a fitted effect of over 60% in size
#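 250 HEK 293 cells/well; compound by pintool; incubated 48 or 72 hr at 37 degree Celsius; CellTiter-Glo added, 10 min RT, luminescence imaged.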
# FLuc SDR -ATP = firefly luciferase binding stabilization, ATP absent | shares compounds with FLuc inh-1 | Purified FLuc-C-HiBiT, Nano-Glo HiBiT luminescence, no ATP | Potency, µM (titrated, usually from 32.7 µM), for the others: at the highest dose activation (signal gain), hits mostly activators | 7.8% of 1,300 active; note: nearly all actives have a fitted effect of over 55% in size
# FLuc SDR ATP = binders stabilizing firefly luciferase, plus ATP | shares compounds with FLuc inh-1 | purified FLuc-C-HiBiT + ATP, HiBiT complementation luminescence | Potency, µM (highest dose often 32.7 µM), without a hit: at the highest dose activation (gain of signal), actives largely listed as activators | 8.7% of 1,300 active | AID 1963319;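 note: signal reports ligand binding via conformational change of the enzyme rather than luciferase catalysis; % of control where 0% means no effect; nearly all actives have a fitted effect of over 55% in size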
# FLuc inh-2 = blocks firefly luciferase enzymatic activity; shares compounds with FLuc inh-1; purified FLuc-C-HiBiT enzyme, luciferin luminescence; Potency, µM (highest dose often 32.7 µM), without a hit: at the top dose activity change, negative = inhibition, usual class: inhibitors; 42% of 1,300 active; note: % is set by controls: 0 for no effect and ±100 for the full control effect; nearly all actives have a fitted effect of over 70% in size
# * = called active by the depositor; i = inactive; u = inconclusive; x = not tested or not shown; ! = not confirmed by another sample; [ ] = remark or other dose. Unless noted, calls come from the whole dose curve; as a rule, active = well fitted curve in the direction sought with a large enough effect; inconclusive = small, poorly fitted or top-dose-only effect, or another doubt; inactive = no such curve, though single readings can be large; an effect the other way counts as inactive or inconclusive. Potency is the fitted concentration of half-maximal effect.
SMILES,NIH3T3 tox,GPT2 inhibitor,NPR1 antag,FLuc inh-1,HEK cytotox,FLuc SDR -ATP,FLuc SDR ATP,FLuc inh-2
O=C(NCCc1ccc(Cl)cc1)c1nc2cccnc2n(CCc2ccccc2)c1=O,u,2%,x,x,u,x,x,x
COc1ccc(C(=O)NC2CCCN(c3cc(-c4ccc(F)cc4)[nH]n3)C2)cc1OC (centres undefined),-29%,-23%,-2%,13µM*,u,16%,13%,u
COc1cccc(-c2cccc(C(=O)N3CCCC3C(=O)NCc3ccc(Cl)cc3)c2)c1 (centres undefined),u,-61%,x,x,u,x,x,x
COc1ccccc1Nc1ccnc(N2CCC(NC(=O)c3ccccc3Cl)CC2)n1,u,2%,x,x,u,x,x,x
COCCN1CCC2(C1)CN(C)c1ccc(C(=O)Nc3ccccc3)cc12 (centres undefined),u,4%[88.5 µM],6.3µM*,0.63µM*,79µM*,4µM*,u,1.1µM*
COc1ccccc1-c1ccc2c(C(=O)NCCCc3ccccc3)nn(C)c2n1,u,i,x,x,u,x,x,x
C[C@@H]1C(=O)O[C@H]2[C@H]1CC[C@@]1(C)Cc3sc(NC(=O)c4c(F)cccc4F)nc3[C@@H](C)[C@H]21,-29%,-5%,u,2.2µM*,u,20%,19%,9.9µM*
O=C1Nc2ccccc2CC12CCN(CC1CCCCC1)C2 (centres undefined),u,u,-11%[70.6 µM],i,u,x,x,x
COc1ccc(-c2cc(N3CCCC(NC(=O)c4cccs4)C3)n[nH]2)cc1 (centres undefined),u,u,-18%,14µM*,u,21%,13%,u
Cc1ccc(-c2cn3c(n2)CO[C@@H](CNCc2ccc(S(C)(=O)=O)cc2)C3)cc1,-28%[174 µM],i,-21%[70.6 µM],u,u,x,x,x
O=C(Nc1cccc(Br)c1)c1cc(-c2ccc3c(c2)OCCO3)on1,x,x,x,x,x,u,u,0.99µM*
Fc1ccc2nc(CO[C@H]3CN(Cc4ccccn4)C[C@H]3F)[nH]c2c1,-2%[138 µM],-7%[88.5 µM],4%[70.6 µM],i,-11%[172 µM],x,x,x
O=C(c1cccc(O)c1)N1CCc2c(n(Cc3cccnc3)n(-c3ccccc3)c2=O)C1,u,3%[88.5 µM],2%[70.6 µM],i,i,x,x,x
O=C1C(Oc2ccc(F)cc2)C2(CCCCC2)N1Cc1ccc(F)cc1 (centres undefined),25µM*,1%,x,x,40µM*,x,x,x
COc1cccc(-c2cccc(COc3cnc4c(ccn4CC(=O)O)c3)c2)c1F,u,0%[88.5 µM],2%[70.6 µM],13µM*,-12%[172 µM],18%[49.3 µM],10%[49.3 µM],13µM*
CCOC(=O)[C@H]1C[C@]2(CCCCN(CCOC)C2=O)N(C(=O)COc2ccccc2)[C@H]1c1ccco1,-25%,x,x,x,u,x,x,x
CC(=O)Nc1cccc2ccc(OCc3nnc(C(=O)N4CCC[C@@H]4c4ccc(Br)cc4)n3Cc3ccccc3)cc12,u,1%,-24%,i,u,x,x,x
CCN(Cc1cnn(CC)c1)C(=O)c1c(C)oc2c1CN(Cc1ccc(F)cc1)CC2,-13%,i,-7%,i,-13%,x,x,x
Cn1ncc2c(C(=O)NC3CC3)cc(-c3ccc([S+](C)(=O)[O-])cc3)nc21,-16%,i,x,x,-2%,x,x,x
CCN1C[C@H]2CN(C)c3ccccc3[C@@H]2N(C(=O)OCC(C)C)CCC1=O,u,i,x,x,u,x,x,x
COc1cc(OC)cc(C(=O)NC2CCN(c3cc(C(F)(F)F)nc(C)n3)CC2)c1,u,i,1%,i,-19%,x,x,x
Cn1c([C@H]2CCN(Cc3ccc4c(c3)OCO4)C2)nc2ccccc21,u,-24%[88.5 µM],-11%[70.6 µM],i,u,x,x,x
COc1ccc(CN2CCNc3cc(Nc4ccccc4)ncc3C2)cn1,56µM*,0%[88.5 µM],-16%[70.6 µM],5µM*,112µM*,22%[49.3 µM],16%[49.3 µM],u
CCOC(=O)C1(C)C=C(Nc2cccc(C(=O)O)c2)C(=O)N1c1ccccc1 (centres undefined),x,x,x,x,x,10%,u,u
CC(C)n1cc(-c2cc(C(=O)N3CCC(C)(C)C3)c3ccc(F)cc3n2)cn1,u,0%,-13%,5µM*,u,u,u,5µM*
SMILES,NIH3T3 tox,GPT2 inhibitor,NPR1 antag,FLuc inh-1,HEK cytotox,FLuc SDR -ATP,FLuc SDR ATP,FLuc inh-2
COc1cc(Cl)ccc1-c1ccc(COc2ccc3c(cnn3CCC(=O)O)c2)cc1,-17%[138 µM],-5%[88.5 µM],-1%[70.6 µM],50µM*,u,9%[49.3 µM],7%[49.3 µM],u
O=C(Cc1c[nH]c2ncc(-c3ccccc3)cc12)NCc1cnccn1,u,i,-3%[70.6 µM],i,0%[172 µM],x,x,x
COc1cc(NC2=N[C@H]3[C@@H](O)[C@H](O)C[C@H](C(=O)N(C)Cc4ccccc4)[C@H]3S2)cc(OC)c1,-1%,-11%,-18%,i,0%,x,x,x
Cc1ccc(OCC(=O)Nc2cccc(C(=O)OCc3cc(=O)n4nc(C)sc4n3)c2)cc1,x,x,x,x,x,20%,u,u
O=C(Cc1cccc(Cl)c1)N1CCC2(C1)C(=O)N(CCc1ccccc1)c1ccccc12 (centres undefined),45µM*!,i,0%,i,32µM*,x,x,x
CSc1ccc(CNC(=O)C2CCN(C(=O)c3ncn4c3COC(c3ccccc3)C4)CC2)cc1 (centres undefined),i,3%,-19%,13µM*,9%,16%,u,u
COc1ccc(-c2cnc3n[nH]c(-c4ccc5c(c4)OCO5)c3n2)cc1,u,-9%[88.5 µM],8%[70.6 µM],i,u,x,x,x
O=C(c1ccccn1)N1CCC(Oc2ccc(-c3noc(-c4ccccc4)n3)cc2)C1 (centres undefined),u,-21%,-21%,11µM*,22µM*,13%,14%,u
Cc1ccc(C2Cn3cnc(C(=O)N4CCC(C(=O)NCc5ccco5)CC4)c3CO2)cc1 (centres undefined),i,i,-3%,14µM*,3%,13%,u,u
Cc1ccc(-c2cc(C(=O)NCc3cccc(Cl)c3)c3cnn(C)c3n2)cc1,-24%,i,x,x,3%,x,x,x
O=C(Cc1cccs1)N1CCC(n2cc(-c3nc(-c4ccccc4)no3)nn2)C1 (centres undefined),u,i,-26%,u,u,x,x,x
